High-throughput results as filed in PubChem.
sEH activator: soluble epoxide hydrolase activators, primary screen, biochemical, human sEH; Bifunctional epoxide hydrolase 2 (Homo sapiens), P34913; purified human sEH enzymatic activity, activator screen; activation, % at 2 µM; 91,000 tested, 0.04% active; AID 717, 2007; in the data active = activation above about 37%
Target sequence (P34913 whole entry, looked up): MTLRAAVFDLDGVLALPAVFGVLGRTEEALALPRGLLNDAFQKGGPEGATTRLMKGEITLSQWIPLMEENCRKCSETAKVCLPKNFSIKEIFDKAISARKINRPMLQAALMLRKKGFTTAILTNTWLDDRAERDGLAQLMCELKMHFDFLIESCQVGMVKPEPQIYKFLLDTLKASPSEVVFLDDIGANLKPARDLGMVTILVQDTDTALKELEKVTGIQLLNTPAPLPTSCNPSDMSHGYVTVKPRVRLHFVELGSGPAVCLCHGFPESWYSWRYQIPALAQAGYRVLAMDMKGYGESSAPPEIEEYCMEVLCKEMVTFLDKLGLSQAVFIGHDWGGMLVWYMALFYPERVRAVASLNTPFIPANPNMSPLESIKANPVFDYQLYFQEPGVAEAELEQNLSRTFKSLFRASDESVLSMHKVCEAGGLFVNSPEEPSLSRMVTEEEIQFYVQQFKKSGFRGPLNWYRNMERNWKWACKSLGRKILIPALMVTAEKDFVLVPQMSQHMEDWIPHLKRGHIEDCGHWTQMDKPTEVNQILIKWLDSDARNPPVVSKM
CYP2C9 activ: human CYP2C9 activators, primary screen, biochemical, luminescence; recombinant CYP2C9, luciferin-H conversion; active compounds read high; factor 1 = untreated enzyme, 0 = blocked; activation factor at 5 µM; 96,000 tested, 1.4% active; Cytochrome P450 2C9 (Homo sapiens), P11712;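 active = activation factor of 2 or more for CYP2C9 at a 5 µM dose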
CYP2C19 inh: blockers of cytochrome P450 2C19 activity – biochemical, luminescence, ADME assay, primary screen; CYP2C19 Supersomes, luciferin-H EGE luminescence, 30 min; inhibition, % at 5 µM; 96,000 tested, 21% active;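 active = CYP2C19 inhibition above a set limit at 5 µM in the primary screen, cut at about 50% in these data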
CYP2C19 activ: human CYP2C19 activators, primary screen, biochemical, luminescence; Cytochrome P450 2C19 (Homo sapiens), P33261; 96,000 tested, under 10 active; recombinant CYP2C19, luciferin-H EGE luminescence; active compounds read high; 0 = fully inhibited enzyme, 1 = untreated enzyme; AID 1025, 2008; activation factor at 5 µM;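 active = activation factor of at least 2 at 5 µM in the primary screen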
sEH inhibitor: soluble epoxide hydrolase inhibitors, primary screen, biochemical, human sEH; Bifunctional epoxide hydrolase 2 (Homo sapiens), P34913; recombinant human sEH enzymatic activity assay; inhibition, % at 2 µM; 91,000 tested, 0.34% active; AID 707, 2007; in the data active = inhibition above about 80%
CYP2C9 inhib: blockers of cytochrome P450 2C9 activity – biochemical, luminescence, ADME assay, primary screen; CYP2C9 Supersomes, luciferin-H conversion; AID 777, 2007; 96,000 tested, 20% active; inhibition, % at 5 µM;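 active = blocking of liver enzyme CYP2C9 beyond about 50% at 5 µM, limit read from the data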
Numbers stand for hits; 0 = inactive; - = no result shown. A selection: hits, their analogues and other compounds. The true share with any hit is near 27%.

SMILES	sEH activator	CYP2C9 activ	CYP2C19 inh	CYP2C19 activ	sEH inhibitor	CYP2C9 inhib
Cc1c(NC(=O)CSc2nnnn2-c2ccc(O)cc2)c(=O)n(-c2ccccc2)n1C	0	0	0	0	0	0
O=C(CN1CCOCC1)N/N=C/c1cc2ccccc2nc1Cl	0	0	0	0	0	0
COc1ccc(-c2c3c(=O)n(C)c(=O)n(C)c3c3nnc4ccccc4n23)cc1	0	-	-	-	0	-
Clc1ccc(-c2nnnn2-c2ccc(Cl)c(Cl)c2)cc1Cl	0	0	96	0	0	53
Cc1cccc2cc(CN(Cc3cccs3)Cc3nnnn3Cc3ccccc3)c(=O)[nH]c12	0	0	65	0	0	0
CCc1c(C)nc(/N=C(/NC(=O)c2ccccc2)Nc2ccccc2OC)[nH]c1=O	0	-	-	-	0	-
Nc1c(Cl)cc(Cl)cc1C(=O)OCC(=O)NC1CC1	0	2.1	0	0	0	0
CCOC(=O)N1CCN(C(=O)COc2ccc(S(=O)(=O)NCc3ccccc3)cc2)CC1	0	0	0	0	0	0
CCOC(=O)C1CCN(CCC(=O)Nc2cccc(Cl)c2)CC1	-	0	52.5	0	-	75.3
COc1ccc(OC)c(CC(NC(C)=O)C(=O)NC2CCN(c3nc(C)cc(C)c3C#N)CC2)c1 (stereo unspecified)	-	0	0	0	-	0
Cc1ccc(NC2=NCC(=O)N2c2ccc3c(c2)OCCO3)c(C)c1	0	-	-	-	0	-
CCCCN1C(=O)C(NC(=O)c2cccnc2)(C(F)(F)F)C2=C1CC(C)(C)CC2=O (stereo unspecified)	0	0	0	0	0	0
O=C(c1noc2c1CCCC2)N1CCN(c2ccc(F)cc2)CC1	-	0	0	0	-	0
CCCN1C(=O)c2ccccc2NC1c1ccc(OC)cc1OC (stereo unspecified)	0	0	63	0	0	53
CNc1nc(SCC(=O)OC)nc(N2CCOCC2)n1	-	0	0	0	-	0
CCn1cc(C(=O)Nc2nnc(C)s2)c(=O)c2cc(F)c(N3CCN(C(=O)c4ccco4)CC3)cc21	0	-	-	-	0	-
CC1=C(C(=O)Nc2ccccc2C)C(c2ccc(C)o2)n2c(s/c(=C/c3ccccc3)c2=O)=N1 (stereo unspecified)	0	0	0	0	0	0
O=C1Nc2ccc(S(=O)(=O)NCCC3=CCCCC3)c3cccc1c23	0	0	61	0	0	0
O=[N+]([O-])c1ccc(N=Nc2ccc(O)cc2O)cc1	0	0	69.4	0	0	57.4
COc1cccc2c1OC1(C)CC2NC(=O)N1c1cccc(C(=O)Nc2ccc3c(c2)OCCO3)c1 (stereo unspecified)	0	0	0	0	0	72
COc1cc(C2C(C#N)=C(N)Oc3cc(C)oc(=O)c32)cc2c1OCO2 (stereo unspecified)	0	0	0	0	0	53.7
CCc1nc2ccc(C(=O)NCc3ccco3)cc2nc1CC	0	0	0	0	0	0
CCN(CC)S(=O)(=O)c1cccc(-c2nnc(SCc3nnc(-c4cccs4)o3)n2N)c1	-	0	58.5	0	-	75.8
CCn1ncc(/C=N\NC(=O)c2ccc3c(c2)c(C)c(C)n3Cc2ccccc2)c1C	0	0	73	0	0	93
COc1ccc2[nH]cc(CCN3C(=O)CCC3=O)c2c1	0	0	0	0	0	0
SMILES	sEH activator	CYP2C9 activ	CYP2C19 inh	CYP2C19 activ	sEH inhibitor	CYP2C9 inhib
O=C(CSc1nnnn1C1CCCCC1)Nc1nc2c(s1)CCCC2	0	0	78.4	0	0	0
O=Nc1c(O)n(Cc2cccc(Cl)c2)c2ccccc12	0	0	56	0	0	74
Cc1cccc(OCCn2c(S(=O)(=O)O)nc3ccccc32)c1	0	0	0	0	0	0
O=C(c1cccc(F)c1F)N1CCCC1	0	-	-	-	0	-
COc1ccc(-c2nnc(NC(=O)c3cc(Cl)ccc3Cl)o2)cc1	0	0	0	0	0	0
Cc1ccc(S(=O)(=O)N(CC(=O)Nc2cccc([N+](=O)[O-])c2)C2CCCCC2)cc1	0	0	0	0	0	92.0
Nc1nc(SCc2nc(-c3ccccc3)no2)[nH]c(=O)c1-c1ccccc1	0	0	73	0	0	82
COC(=O)CC1SC(=O)NC1=Nc1cccc(C)c1 (stereo unspecified)	0	0	0	0	0	0
O=C(NC12CC3CC(CC(C3)C1)C2)N1CC2Cc3cccc(=O)n3C(C2)C1 (stereo unspecified)	0	0	0	0	86	0
CC(C)Cc1ccc(S(=O)(=O)N2CCCC2)cc1	0	0	91	0	0	78
O=S(=O)(c1cnccc1N1CCN(/N=C/c2ccccc2)CC1)N1CCCCC1	0	0	0	0	0	0
Cc1cc(/C=C(\C#N)C(=O)NCc2cccs2)c(C)n1-c1ccc([N+](=O)[O-])cc1	0	-	-	-	0	-
Cc1ccc(C)c(S(=O)(=O)Nc2ccc(S(=O)(=O)Nc3onc(C)c3C)cc2)c1	0	0	0	0	0	70.9
c1ccc(SCCOCCn2cncn2)cc1	0	0	78	0	0	0
CCCCNc1nc(-c2ccccc2)cc(C(F)(F)F)c1C(N)=O	0	-	-	-	0	-
CCCn1nnnc1NC(=O)CSc1ccc(Cl)cc1	0	0	82	0	0	66
CN1C(=O)C2(N=c3ccccc3=N2)c2ccccc21	0	0	0	0	0	80
Cc1cc2cc(CNC(=O)NC3CCCCC3)ccc2[nH]1	0	0	76	0	90	0
Cc1onc(-c2ccccc2)c1C(=O)NC(C)C1CCCO1 (stereo unspecified)	0	0	0	0	0	0
O=S(=O)(c1ccc2nc(COc3ccc(Cl)cc3Cl)[nH]c2c1)N1CCOCC1	0	0	51	0	0	58
CC(NC(=O)C1CCC1)c1ccc2c(c1)OCO2 (stereo unspecified)	-	0	51.0	0	-	0
CCCC1Cc2c(sc3nc(SC)nc(N)c23)CO1 (stereo unspecified)	0	0	0	0	0	0
Cc1ccc(NS(=O)(=O)c2ccc(NC(=O)c3ccc(-c4ccccc4)cc3)cc2)c(C)c1	0	-	-	-	0	-
Cc1cc2c(ccc3[nH]onc32)n1	0	0	0	0	0	0
CCSC1=C(C#N)C2(CCCCC2)C(C#N)C(=O)N1 (stereo unspecified)	0	0	0	0	0	0
SMILES	sEH activator	CYP2C9 activ	CYP2C19 inh	CYP2C19 activ	sEH inhibitor	CYP2C9 inhib
C=CCNc1nc(-c2ccccc2)c(C(=O)OCC)cc1C#N	0	0	0	0	0	0
COc1ccc(OC)c(Nc2cc(C)nc3ccccc23)c1	0	0	56	0	0	0
CCOC(=O)C(C)(C)Sc1nc2c(cnn2-c2ccc(Cl)cc2)c(=O)[nH]1	0	0	0	0	0	76
CCOC(=O)N1CCC(N2C(=O)c3ccccc3C2Nc2ccc3c(c2)OCCO3)CC1 (stereo unspecified)	-	0	0	0	-	0
COc1cccc(C(=O)Nc2ncc3c(n2)CC(c2ccc(OC)cc2OC)CC3=O)c1 (stereo unspecified)	0	0	79.7	0	0	89.1
CCOC(=O)C1CCN(C(=O)c2ccc(Br)o2)CC1	0	0	81.8	0	0	69.5
O=C(CSCCO)Nc1ccc(C2CCCCC2)cc1	-	0	0	0	-	0
C=CCn1c(N)c(C(=O)OCC)sc1=S	0	0	0	0	0	0
